# Results from paper PMC11442847.
# Target: Tubulin alpha-1C chain (UniProt Q9BQE3)
# Test: cross-link between two proteins; cross-linking mass spectrometry
# Sequence of UniProt Q9BQE3 (Q9BQE3 whole entry): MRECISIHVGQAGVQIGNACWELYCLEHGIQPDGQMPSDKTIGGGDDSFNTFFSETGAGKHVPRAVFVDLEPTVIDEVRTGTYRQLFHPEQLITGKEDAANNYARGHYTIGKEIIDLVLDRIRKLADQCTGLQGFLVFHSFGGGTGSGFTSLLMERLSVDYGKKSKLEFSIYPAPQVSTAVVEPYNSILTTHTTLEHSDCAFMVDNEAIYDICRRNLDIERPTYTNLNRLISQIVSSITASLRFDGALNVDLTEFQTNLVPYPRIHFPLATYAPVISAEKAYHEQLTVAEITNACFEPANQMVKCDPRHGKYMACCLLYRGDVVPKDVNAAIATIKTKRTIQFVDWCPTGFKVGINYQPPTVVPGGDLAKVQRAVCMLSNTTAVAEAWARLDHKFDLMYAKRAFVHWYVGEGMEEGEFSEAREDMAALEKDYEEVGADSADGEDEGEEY
substance,measurement,value
"Tubulin beta chain, P07437",listed as a hit,yes
